Experimental data: the OligoGym collection

Each sequence was assayed against MAGOHB (assay: pooled miR-30 sensor sort-seq; sequence = guide strand). Conditions: shRNA.
Also: reference of the scale not given here.

| Sequence | sensor-assay potency score (higher = more potent) |
| --- | --- |
| TTTTCTGATCATCACATCATTT | -1.33 |
| AATTACAATTTCAAGCTCCTGT | 0.142 |
| TTACATCAATAAGAGAACCTAT | -0.7 |

These sequences were tested against MAGOH in the same assay as above. Conditions: shRNA.

| Sequence | sensor-assay potency score (higher = more potent) |
| --- | --- |
| TCCAATAAGACTGAAGACCAAA | -1.96 |
| TTAACTTCCCGTCCGGTCGAAA | -1.06 |
| TAAGCCTTCTGGATCCTTGGAT | 0.401 |
| TTGGCATATCTTAACTTCCCGT | -0.899 |
| ATATCTTAACTTCCCGTCCGGT | -0.615 |
| TTCTTGTAATTGCTGTTGTTGG | -1.26 |
| TTTTCTGATCATGACATCATTC | -1.16 |
| TCTGATCATGACATCATTCTTG | 0.0716 |
| TATCTTAACTTCCCGTCCGGTC | -1.04 |
| TCAAACTCCAGGAACTCGTGGC | 0.562 |
| TAATAAAATACTCGTAAGCCTT | -0.986 |
| TTGATTGACATCAATAAGGGAA | 0.101 |

These sequences were tested against MALL in the same assay as above. Conditions: shRNA.

| Sequence | sensor-assay potency score (higher = more potent) |
| --- | --- |
| TTGTAAAATCCAAACAAGTAAG | -1.62 |
| TAAATGTCCAAACAAAGTGTGG | -1.11 |
| TCTTTTGTAAAATCCAAACAAG | -1.37 |
| TTTCTCAGAAACAATCGTGGCA | 0.81 |
| AGTTTCTCAGAAACAATCGTGG | -1.29 |
| AAACAAGTAAGACAACAGGAAC | -1.63 |
| TACAGGATGCCAGTGGTCCCGT | -0.996 |
| TAATGTAGTAAATTCTTGGGTC | 0.801 |
| TTCTCAGAAACAATCGTGGCAT | 0.00713 |
| TTAATGTAGTAAATTCTTGGGT | -0.194 |
| TAAGACAACAGGAACATCAAGG | -0.729 |
| AATTAATGTAGTAAATTCTTGG | -0.359 |

These sequences were tested against MAMSTR in the same assay as above. Conditions: shRNA.

| Sequence | sensor-assay potency score (higher = more potent) |
| --- | --- |
| TAGACTTGGTCCCCGACACTGG | -0.651 |
| TCCAGAGTCAGAGCCGCTGAGC | -2 |
| TTGTCTCCGATCCTGTGTCTGC | -0.79 |
| TGAAGTTCCAACTTGTGTGGGG | 0.878 |
| TGCTGGAGTCAGATAAGTCAGC | -1.36 |
| TGCTGCGCTGGGCTTGACCGAG | -1.43 |
| TCTGAAGTTCCAACTTGTGTGG | -0.0798 |
| TGGAGTCAGATAAGTCAGCGGA | -0.63 |
| TTGACCGAGCCCTGACGCCGGG | -1.2 |
| TTCCTGCAGCTCCTCCTCCAGA | -1.58 |
| TCGGCTTGGGGGTCTGCCCTGG | -0.566 |
| TTAGGAAGCAACTGCGCCCTCC | -0.483 |
